# Measurements reported in paper PMC5540273 (PLoS ONE, 2017).
# Tests used:
# Conditions in all cases: concentration: 1 μM, replicates: in singlicate; n = 1
# FGFR1 = test system: FGFR1
# FGFR2 = test system: FGFR2
# FGFR3 = test system: FGFR3
# FGFR4 = test system: FGFR4
# FGR = test system: FGR
# FLT1 = test system: FLT1
# FLT3-autoinhibited = test system: FLT3-autoinhibited
# FLT3 = test system: FLT3
# FLT4 = test system: FLT4
# FRK = test system: FRK
# 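Further: KINOMEscan kinase panel screen.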
structure (smiles),measurement,setting,value
COC(=O)Nc1nc2cc(Oc3ccc(NC(=O)Nc4cccc(SC)c4)cc3)ccc2[nH]1.Cl [GW697999],%Inh,FGFR1,11%
same,%Inh,FGFR2,5%
same,%Inh,FGFR3,0%
same,%Inh,FGFR4,0%
same,%Inh,FGR,47%
same,%Inh,FLT1,98.9%
same,%Inh,FLT3-autoinhibited,22%
same,%Inh,FLT3,99.3%
same,%Inh,FLT4,86%
same,%Inh,FRK,48%
Cc1cccc(Nc2nc(NCCN)ncc2C(N)=O)c1 [GSK1292139],%Inh,FGFR1,0%
same,%Inh,FGFR2,0%
same,%Inh,FGFR3,0%
same,%Inh,FGFR4,0%
same,%Inh,FGR,49%
same,%Inh,FLT1,7%
same,%Inh,FLT3-autoinhibited,15%
same,%Inh,FLT3,13%
same,%Inh,FLT4,0%
same,%Inh,FRK,0%
COC(=O)Nc1nc2ccc(Oc3ccc(CC(=O)Nc4cc(C(F)(F)F)ccc4F)cc3)cc2[nH]1 [GW680903],%Inh,FGFR1,0%
same,%Inh,FGFR2,6%
same,%Inh,FGFR3,8%
same,%Inh,FGFR4,4%
same,%Inh,FGR,10%
same,%Inh,FLT1,93%
same,%Inh,FLT3-autoinhibited,20%
same,%Inh,FLT3,99.3%
same,%Inh,FLT4,72%
same,%Inh,FRK,19%
Cc1ccc(NC(=O)c2cccc(N3CCCCC3)c2)cc1-c1ccc(C(=O)NCC2CC2)cc1 [GSK1917008],%Inh,FGFR1,21%
same,%Inh,FGFR2,20%
same,%Inh,FGFR3,21%
same,%Inh,FGFR4,18%
same,%Inh,FGR,24%
same,%Inh,FLT1,34%
same,%Inh,FLT3-autoinhibited,20%
same,%Inh,FLT3,0%
same,%Inh,FLT4,13%
same,%Inh,FRK,49%
COc1ccc(C)c(Nc2ccnc(Nc3ccc(-c4cnc[nH]4)cc3)n2)c1.Cl [GW784041],%Inh,FGFR1,23%
same,%Inh,FGFR2,4%
same,%Inh,FGFR3,48%
same,%Inh,FGFR4,100%
same,%Inh,FGR,86%
same,%Inh,FLT1,14%
same,%Inh,FLT3-autoinhibited,0%
same,%Inh,FLT3,15%
same,%Inh,FLT4,10%
same,%Inh,FRK,69%
COc1cccc(NC(=O)NCCNc2ccnc(Nc3ccc(F)cc3)n2)c1 [GSK1379879],%Inh,FGFR1,0%
same,%Inh,FGFR2,53%
same,%Inh,FGFR3,2%
same,%Inh,FGFR4,9%
same,%Inh,FGR,22%
same,%Inh,FLT1,15%
same,%Inh,FLT3-autoinhibited,0%
same,%Inh,FLT3,0%
same,%Inh,FLT4,0%
same,%Inh,FRK,11%
CN(c1ccc(F)c(NC(=O)c2cccc(OC(C)(C)C#N)c2Cl)c1)c1ccc2nc(NC(=O)C3CC3)sc2n1,%Inh,FGFR1,48%
same,%Inh,FGFR2,72%
same,%Inh,FGFR3,8%
same,%Inh,FGFR4,26%
same,%Inh,FGR,84%
same,%Inh,FLT1,95.8%
same,%Inh,FLT3-autoinhibited,0%
same,%Inh,FLT3,96.7%
same,%Inh,FLT4,99.8%
same,%Inh,FRK,71%
N#CC1(c2cccc(C(=O)Nc3cccc(Oc4ccc5nc(NC(=O)C6CC6)sc5n4)c3)c2)CC1,%Inh,FGFR1,92.7%
same,%Inh,FGFR2,95.3%
same,%Inh,FGFR3,70%
same,%Inh,FGFR4,70%
same,%Inh,FGR,88%
same,%Inh,FLT1,98.5%
same,%Inh,FLT3-autoinhibited,16%
same,%Inh,FLT3,96%
same,%Inh,FLT4,100%
same,%Inh,FRK,98%
CC(C)c1nc(-c2ccc(F)c(NS(=O)(=O)c3c(F)cccc3F)c2)c(-c2ccnc(Nc3ccc(N4CCOCC4)nc3)n2)s1 [GSK1804250],%Inh,FGFR1,24%
same,%Inh,FGFR2,11%
same,%Inh,FGFR3,8%
same,%Inh,FGFR4,0%
same,%Inh,FGR,97.7%
same,%Inh,FLT1,88%
same,%Inh,FLT3-autoinhibited,0%
same,%Inh,FLT3,12%
same,%Inh,FLT4,97.3%
same,%Inh,FRK,89%
